Data reported in PubChem BioAssay (EPA / NIEHS).
Records with an inconclusive call do not appear. Calls of active or inactive are those of the source. How the source made its calls, unless noted: active means hit-call score of the fitted dose curve at least 0.9, where 1 is the maximum; inactive means score below 0.9.

Key:
[1] = target: Oxysterols receptor LXR-alpha (Homo sapiens) (UniProt Q13133); test: ATG_LXRa_TRANS: Attagene TRANS-FACTORIAL HepG2 Assay for human Liver X Receptor alpha (LXRa) (AID 2282980; active means hit-call score of the fitted dose curve at least 0.9, where 1 is the maximum); details: HepG2 Attagene TRANS reporter, LXRa transactivation
Method in brief: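 Read-out: reporter transcript levels by RT-PCR plus capillary electrophoresis, fluorescence intensity. Transiently transfected HepG2, exogenous NR-GAL4 chimera, GAL4-UAS reporters; 24 h compound exposure. Activity = increase over DMSO negative control.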

[2] = ATG_M_06_TRANS: Attagene TRANS-FACTORIAL HepG2 Assay for M06 Transcription Factor (Internal Marker) (AID 2282983; active means hit-call score of the fitted dose curve at least 0.9, where 1 is the maximum); details: HepG2 Attagene TRANS M06 internal marker reporter
Method in brief: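 After a 24 h chemical treatment of transfected HepG2, RNA underwent DNase I treatment, reverse transcription and reporter-specific PCR; labelled, HpaI-digested products were sized by capillary electrophoresis. Signal increase relative to DMSO defined activity.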

[3] = ATG_M_32_TRANS: Attagene TRANS-FACTORIAL HepG2 Assay for M32 Transcription Factor (Internal Marker) (AID 2282984; active means hit-call score of the fitted dose curve at least 0.9, where 1 is the maximum); details: HepG2 Attagene TRANS M32 internal marker reporter
Method in brief: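 Human hepatoma HepG2, transient MRTU transfection, 24 h treatment. RNA → RT-PCR → fluorescent primer extension → HpaI digest (2 h, 37 C) → CE. Positive-direction fit vs DMSO.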

[4] = target: Nuclear receptor subfamily 4 group A member 2 (Homo sapiens) (UniProt P43354); test: ATG_NURR1_TRANS: Attagene TRANS-FACTORIAL HepG2 Assay for human Nuclear Receptor Related Protein 1 (NURR1) (AID 2282985; active means hit-call score of the fitted dose curve at least 0.9, where 1 is the maximum); details: HepG2 Attagene TRANS reporter, mRNA readout
Method in brief: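 After 24 h chemical dosing, total RNA from transiently transfected HepG2 cells was reverse-transcribed and reporter cDNA PCR-amplified, FAM-labelled and analysed by capillary electrophoresis. Activity fitted in positive direction, DMSO as negative control.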

[5] = target: Transcriptional activator Myb (Homo sapiens) (UniProt P10242); test: ATG_Myb_CIS: Attagene CIS-FACTORIAL HepG2 Assay for human Myeloblastosis (Myb) Proto-Oncogene Transcription Factor (AID 2282986); details: HepG2 Attagene CIS-FACTORIAL Myb reporter transcription; actives raise or lower the signal
Method in brief: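 Reporter transcript levels, quantified by fluorescent RT-PCR and capillary electrophoresis, serve as the read-out. Transfected HepG2 cells carrying cis-promoter reporter units are dosed for 24 hours, and curves are fitted bidirectionally against DMSO controls.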

[6] = target: Nuclear respiratory factor 1 (Homo sapiens) (UniProt Q16656); test: ATG_NRF1_CIS: Attagene CIS-FACTORIAL HepG2 Assay for human Nuclear Respiratory Factor 1 (NRF1) Orphan Gene (AID 2282987); details: HepG2 NRF1 cis-element reporter, Attagene multiplex; actives raise or lower the signal
Method in brief: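 Multiplexed cis-reporter assay, HepG2 cells, 24 h treatment. Total RNA → oligo(dT) RT → PCR with reporter-specific primers → 6-FAM primer extension → HpaI cut → CE. Bidirectional fit vs DMSO.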

[7] = ATG_NFI_CIS: Attagene CIS-FACTORIAL HepG2 Assay for human Nuclear Factor I (NFI) (AID 2282989); details: HepG2 cis-regulatory reporter, NFI response element transcription; actives raise or lower the signal
Method in brief: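 HepG2, transient MRTU, 24 h exposure; RNA→cDNA→PCR→FAM label→HpaI→CE fluorescence. Bidirectional fit, DMSO = baseline.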

[8] = target: Myc proto-oncogene protein (Homo sapiens) (UniProt P01106); test: ATG_Myc_CIS: Attagene CIS-FACTORIAL HepG2 Assay for human Myelocytomatosis (Myc) Proto-Oncogene Transcription Factor (AID 2282990); details: HepG2, Attagene cis-reporter transcription factor activity; actives raise or lower the signal
Method in brief: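 HepG2 cells transiently transfected with multiple cis-promoter-driven reporter transcription units, so endogenous TF activity is read. After 24 h compound exposure, reporter mRNA was quantified by RT-PCR, 6-FAM labelling, HpaI digestion and capillary electrophoresis; bidirectional fit versus DMSO.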

[9] = ATG_NF_kB_CIS: Attagene CIS-FACTORIAL HepG2 Assay for human Nuclear Factor Kappa B (NF-kB) (AID 2282991); details: HepG2 Attagene cis-factorial NF-kB reporter mRNA; actives raise or lower the signal
Method in brief: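 Transient MRTU transfection of human HepG2 liver cells → 24 h chemical exposure → total RNA, oligo(dT) RT → PCR, 6-FAM primer extension, HpaI digest 2 h 37 C → CE fragment analysis. Bidirectional fitting, DMSO negative control.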

[10] = ATG_NRF2_ARE_CIS: Attagene CIS-FACTORIAL HepG2 Assay for human Nuclear Factor Erythroid 2 Related Factor 2 (NFR2) response to Antioxidant Response Elements (ARE) (AID 2282992); details: HepG2 Attagene ARE/NRF2 reporter, transcription factor activity; actives raise or lower the signal;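 on AC50: reporter mRNA level measured by RT-PCR and capillary electrophoresis fluorescence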
Method in brief: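 Cis-factorial assay: transfected HepG2 reporter library, 24 h dosing, mRNA readout via RT-PCR/CE; DMSO-referenced bidirectional analysis.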

[11] = BSK_3C_TissueFactor: BioMAP Diversity Plus: 3C Assay for Tissue Factor Biomarker Activity (AID 2282997); details: BioMAP 3C HUVEC, tissue factor biomarker readout; actives raise or lower the signal
Method in brief: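 Human vascular primary cells (umbilical vein endothelium) received test chemical; Tissue Factor was determined by ELISA at 24 h, and both gain and loss of signal versus DMSO were fitted.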

[12] = BSK_3C_uPAR: BioMAP Diversity Plus: 3C Assay for Urokinase-type plasminogen activator receptor (uPAR) Biomarker Activity (AID 2282998); details: BioMAP 3C HUVEC, uPAR biomarker ELISA; actives raise or lower the signal
Method in brief: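 Dose primary human umbilical vein endothelial cells, incubate 24 h, measure cell-surface uPAR by ELISA, then fit the signal in both directions against the DMSO negative control.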

[13] = BSK_3C_VCAM1: BioMAP Diversity Plus: 3C Assay for Vascular cell adhesion molecule 1 (VCAM1) Biomarker Activity (AID 2282999); details: BioMAP 3C HUVEC, VCAM1 ELISA, cytokine-stimulated; actives raise or lower the signal
Method in brief: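 Human umbilical vein endothelial cells were dosed with compound for 24 h, after which cell-surface VCAM-1 was quantified by ELISA. Bidirectional curve fitting used DMSO as negative control and activity baseline.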

[14] = target: Oxysterols receptor LXR-beta (Homo sapiens) (UniProt P55055); test: ATG_LXRb_TRANS: Attagene TRANS-FACTORIAL HepG2 Assay for human Liver X Receptor beta (LXRb) (AID 2282981; active means hit-call score of the fitted dose curve at least 0.9, where 1 is the maximum); details: HepG2 Attagene TRANS GAL4-LXRb reporter, mRNA
Method in brief: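 In this TRANS format, exogenous chimeric NR-Gal4 protein activity, not endogenous factors, drives reporter expression in transfected human HepG2 cells. Exposure lasted 24 h; reporter mRNA was read by fluorescent capillary electrophoresis.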

[15] = target: Cellular tumor antigen p53 (Homo sapiens) (UniProt P04637); test: ATG_p53_CIS: Attagene CIS-FACTORIAL HepG2 Assay for human p53 Transcription Factor (AID 2282994); details: HepG2 p53 cis-element reporter, Attagene mRNA; actives raise or lower the signal
Method in brief: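 Using HepG2 hepatoma cells carrying cis-acting multiplexed reporters, mRNA induction is detected after a 24 h exposure. Gain- and loss-of-signal responses are fitted relative to DMSO-treated cells.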

[16] = ATG_Oct_MLP_CIS: Attagene CIS-FACTORIAL HepG2 Assay for human Octamer-Binding Transcription Factor (Oct) (AID 2282993); details: HepG2 Attagene cis-factorial Oct reporter, mRNA; actives raise or lower the signal
Method in brief: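 Multiplexed cis-reporter assay in human liver HepG2 cells, 24 h incubation. Reporter RNA amplified and labelled, then resolved by capillary electrophoresis; DMSO serves as negative control and baseline.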

[17] = target: Hepatocyte nuclear factor 4-alpha (Homo sapiens) (UniProt P41235); test: ATG_HNF4a_TRANS: Attagene TRANS-FACTORIAL HepG2 Assay for human Hepatocyte Nuclear Factor 4 alpha (HNF4a) (AID 2282982; active means hit-call score of the fitted dose curve at least 0.9, where 1 is the maximum); details: HepG2 HNF4a transactivation reporter, mRNA readout
Method in brief: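 Cells used were human HepG2, transiently carrying GAL4-UAS reporter units read out against exogenous NR-GAL4 chimeras. Reporter transcript levels after 24 h dosing were quantified by fluorescent RT-PCR and capillary electrophoresis.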

Sequence of Cellular tumor antigen p53 (Homo sapiens) (P04637 whole entry, looked up): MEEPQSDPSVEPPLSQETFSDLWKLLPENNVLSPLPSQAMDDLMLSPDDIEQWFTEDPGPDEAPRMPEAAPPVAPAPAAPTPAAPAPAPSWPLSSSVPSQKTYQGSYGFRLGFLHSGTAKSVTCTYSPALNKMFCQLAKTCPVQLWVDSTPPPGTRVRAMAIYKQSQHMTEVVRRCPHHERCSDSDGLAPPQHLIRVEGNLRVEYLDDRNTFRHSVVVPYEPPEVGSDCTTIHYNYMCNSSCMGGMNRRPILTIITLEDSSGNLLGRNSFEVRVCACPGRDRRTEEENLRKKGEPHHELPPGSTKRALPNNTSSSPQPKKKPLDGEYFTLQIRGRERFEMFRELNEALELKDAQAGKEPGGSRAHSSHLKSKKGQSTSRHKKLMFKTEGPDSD
Sequence of Nuclear respiratory factor 1 (Homo sapiens) (Q16656 whole entry, looked up): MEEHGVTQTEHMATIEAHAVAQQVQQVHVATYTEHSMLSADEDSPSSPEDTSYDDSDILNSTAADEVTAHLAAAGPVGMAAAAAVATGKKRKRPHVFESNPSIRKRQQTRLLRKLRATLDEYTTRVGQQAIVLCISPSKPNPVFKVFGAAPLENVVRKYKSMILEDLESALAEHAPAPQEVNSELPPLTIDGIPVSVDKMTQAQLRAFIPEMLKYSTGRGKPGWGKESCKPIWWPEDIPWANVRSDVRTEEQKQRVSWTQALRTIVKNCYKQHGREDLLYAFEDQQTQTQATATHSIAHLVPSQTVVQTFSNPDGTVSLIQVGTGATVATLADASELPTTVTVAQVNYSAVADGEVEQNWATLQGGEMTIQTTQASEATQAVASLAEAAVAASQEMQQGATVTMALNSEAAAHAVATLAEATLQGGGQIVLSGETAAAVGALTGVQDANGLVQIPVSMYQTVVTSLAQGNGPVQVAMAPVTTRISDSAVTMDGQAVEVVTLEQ
Sequence of Oxysterols receptor LXR-beta (Homo sapiens) (P55055 whole entry, looked up, the tested form may be a part): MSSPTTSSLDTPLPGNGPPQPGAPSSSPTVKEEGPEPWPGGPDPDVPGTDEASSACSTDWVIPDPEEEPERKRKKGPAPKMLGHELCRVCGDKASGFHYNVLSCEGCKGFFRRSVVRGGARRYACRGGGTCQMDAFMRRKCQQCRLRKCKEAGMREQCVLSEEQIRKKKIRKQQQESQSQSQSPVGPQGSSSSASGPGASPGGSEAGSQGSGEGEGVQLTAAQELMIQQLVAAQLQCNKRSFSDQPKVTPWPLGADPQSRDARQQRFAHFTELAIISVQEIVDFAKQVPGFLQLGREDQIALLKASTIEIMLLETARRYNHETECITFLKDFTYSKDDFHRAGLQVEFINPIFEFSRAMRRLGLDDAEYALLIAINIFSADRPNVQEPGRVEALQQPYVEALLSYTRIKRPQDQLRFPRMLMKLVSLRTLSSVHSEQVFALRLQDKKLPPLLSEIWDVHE
Sequence of Transcriptional activator Myb (Homo sapiens) (P10242 whole entry, looked up): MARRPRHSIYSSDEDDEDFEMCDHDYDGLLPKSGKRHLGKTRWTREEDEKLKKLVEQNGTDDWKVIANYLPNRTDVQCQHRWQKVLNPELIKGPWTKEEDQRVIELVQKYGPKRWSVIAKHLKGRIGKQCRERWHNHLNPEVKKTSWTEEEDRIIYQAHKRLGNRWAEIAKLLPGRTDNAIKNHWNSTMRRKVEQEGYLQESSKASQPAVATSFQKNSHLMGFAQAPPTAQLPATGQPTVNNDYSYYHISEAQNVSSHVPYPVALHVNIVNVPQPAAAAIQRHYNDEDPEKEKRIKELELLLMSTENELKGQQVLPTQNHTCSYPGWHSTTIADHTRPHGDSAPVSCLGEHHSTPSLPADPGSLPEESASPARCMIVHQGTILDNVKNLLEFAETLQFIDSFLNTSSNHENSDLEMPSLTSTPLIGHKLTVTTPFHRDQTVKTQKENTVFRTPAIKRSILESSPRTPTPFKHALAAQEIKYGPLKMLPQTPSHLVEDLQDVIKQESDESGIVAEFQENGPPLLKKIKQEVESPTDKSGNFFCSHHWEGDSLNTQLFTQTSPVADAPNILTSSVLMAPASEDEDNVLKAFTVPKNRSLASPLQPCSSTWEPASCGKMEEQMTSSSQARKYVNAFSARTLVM
Sequence of Oxysterols receptor LXR-alpha (Homo sapiens) (Q13133 whole entry, looked up, the tested form may be a part): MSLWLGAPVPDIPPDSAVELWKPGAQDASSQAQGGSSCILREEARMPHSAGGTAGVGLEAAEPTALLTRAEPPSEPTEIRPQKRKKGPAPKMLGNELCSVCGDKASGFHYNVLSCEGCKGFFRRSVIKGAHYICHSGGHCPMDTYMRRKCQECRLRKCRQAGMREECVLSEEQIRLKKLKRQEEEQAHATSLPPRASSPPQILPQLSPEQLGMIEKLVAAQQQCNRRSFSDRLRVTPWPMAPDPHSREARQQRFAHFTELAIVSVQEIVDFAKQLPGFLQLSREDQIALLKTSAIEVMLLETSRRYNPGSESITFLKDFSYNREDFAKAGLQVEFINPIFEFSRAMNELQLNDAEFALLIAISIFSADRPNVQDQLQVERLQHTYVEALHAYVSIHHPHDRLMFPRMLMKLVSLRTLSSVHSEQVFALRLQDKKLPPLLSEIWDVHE
Sequence of Hepatocyte nuclear factor 4-alpha (Homo sapiens) (P41235 whole entry, looked up, the tested form may be a part): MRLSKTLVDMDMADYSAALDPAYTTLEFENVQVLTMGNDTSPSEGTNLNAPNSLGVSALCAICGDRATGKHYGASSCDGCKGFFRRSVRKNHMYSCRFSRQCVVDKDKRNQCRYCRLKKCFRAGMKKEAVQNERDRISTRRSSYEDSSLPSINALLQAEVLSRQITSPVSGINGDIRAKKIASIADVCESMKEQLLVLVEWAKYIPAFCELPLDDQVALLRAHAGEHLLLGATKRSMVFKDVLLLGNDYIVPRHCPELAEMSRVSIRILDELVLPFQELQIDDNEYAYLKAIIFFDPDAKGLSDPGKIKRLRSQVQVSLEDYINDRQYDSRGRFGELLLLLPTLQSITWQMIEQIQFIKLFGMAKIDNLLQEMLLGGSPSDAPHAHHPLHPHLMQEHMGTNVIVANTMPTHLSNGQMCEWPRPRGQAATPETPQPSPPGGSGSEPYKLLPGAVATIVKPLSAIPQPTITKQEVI
Sequence of Nuclear receptor subfamily 4 group A member 2 (Homo sapiens) (P43354 whole entry, looked up): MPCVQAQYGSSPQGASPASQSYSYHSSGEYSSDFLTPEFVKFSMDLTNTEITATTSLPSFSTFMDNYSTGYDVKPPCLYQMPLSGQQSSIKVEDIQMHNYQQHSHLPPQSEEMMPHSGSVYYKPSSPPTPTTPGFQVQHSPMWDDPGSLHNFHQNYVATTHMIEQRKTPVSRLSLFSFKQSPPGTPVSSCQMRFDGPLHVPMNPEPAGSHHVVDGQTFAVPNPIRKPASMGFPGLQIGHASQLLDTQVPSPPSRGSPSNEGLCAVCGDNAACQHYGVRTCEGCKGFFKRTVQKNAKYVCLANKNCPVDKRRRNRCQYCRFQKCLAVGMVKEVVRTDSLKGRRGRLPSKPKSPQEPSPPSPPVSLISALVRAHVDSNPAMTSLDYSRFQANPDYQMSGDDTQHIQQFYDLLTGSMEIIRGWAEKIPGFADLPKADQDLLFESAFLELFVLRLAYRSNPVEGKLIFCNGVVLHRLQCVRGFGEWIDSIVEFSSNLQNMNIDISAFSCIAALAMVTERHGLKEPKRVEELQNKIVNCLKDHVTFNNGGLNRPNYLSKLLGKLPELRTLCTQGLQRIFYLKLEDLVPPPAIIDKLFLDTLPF
Sequence of Myc proto-oncogene protein (Homo sapiens) (P01106 whole entry, looked up): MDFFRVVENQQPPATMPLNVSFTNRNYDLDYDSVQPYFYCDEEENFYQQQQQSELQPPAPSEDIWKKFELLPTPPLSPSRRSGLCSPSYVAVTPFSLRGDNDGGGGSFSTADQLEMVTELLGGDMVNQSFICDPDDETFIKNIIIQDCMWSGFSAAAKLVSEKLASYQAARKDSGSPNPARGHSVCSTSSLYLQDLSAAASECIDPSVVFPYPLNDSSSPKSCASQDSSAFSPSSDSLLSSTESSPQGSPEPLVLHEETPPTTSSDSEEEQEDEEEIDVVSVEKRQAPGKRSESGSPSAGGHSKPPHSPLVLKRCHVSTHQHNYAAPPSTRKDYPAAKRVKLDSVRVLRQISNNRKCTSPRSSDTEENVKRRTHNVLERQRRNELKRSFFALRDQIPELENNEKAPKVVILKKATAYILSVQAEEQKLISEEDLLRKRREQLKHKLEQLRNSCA

Compound	outcome [1]	outcome [2]	outcome [3]	outcome [4]	outcome [5]	outcome [6]	outcome [7]	outcome [8]	outcome [9]	outcome [10]	outcome [11]	outcome [12]	outcome [13]	outcome [14]	outcome [15]	outcome [16]	outcome [17]	AC50 [10]	AC50 [4]
CCCCCCCO	inactive	inactive	inactive	inactive	inactive	inactive	inactive	inactive	inactive	inactive	inactive	inactive	inactive						
COc1nccnc1CC(C)C		inactive			inactive	inactive	inactive	inactive	inactive	inactive				inactive	inactive				
O=C1CCCCC1C1CCCCC1 (stereo not given)	inactive			inactive	inactive	inactive	inactive	inactive	inactive	inactive						inactive			
CCCCOC(=O)C(C)CC (stereo not given)		inactive		inactive	inactive	inactive	inactive	inactive		inactive					inactive	inactive			
Nc1ccc(Cl)c(N)c1	inactive	inactive		inactive	inactive	inactive	inactive	inactive	inactive	inactive						inactive			
CCCCCCO		inactive		inactive	inactive	inactive	inactive	inactive	inactive	inactive				inactive	inactive	inactive	inactive		
CCCc1ccc(O)c(OC)c1		inactive			inactive	inactive	inactive	inactive							inactive	inactive		28.8 µM (active)	
CC1OC(=O)C(C)OC1=O (stereo not given)		inactive	inactive	inactive	inactive	inactive	inactive	inactive		inactive					inactive	inactive	inactive		
O=C(O)/C=C/c1ccccc1		inactive		inactive	inactive	inactive	inactive	inactive	inactive	inactive					inactive	inactive			
C=CC(=O)NCOCCCC		inactive	inactive	inactive	inactive	inactive	inactive	inactive			inactive	inactive	inactive			inactive		66.5 µM (active)	
Nc1ccnc(=O)[nH]1		inactive	inactive	inactive		inactive	inactive	inactive	inactive	inactive				inactive	inactive				
O=C(O)CCC(=O)O	inactive			inactive	inactive	inactive	inactive	inactive	inactive	inactive						inactive			
CC(=O)CC(=O)Nc1ccccc1C		inactive			inactive	inactive	inactive	inactive	inactive	inactive					inactive	inactive	inactive		
Nc1ccc(C(=O)O)cc1			inactive	inactive	inactive	inactive	inactive	inactive	inactive	inactive	inactive	inactive	inactive		inactive	inactive	inactive		
O=C(O)C1CCC(C(=O)O)CC1 (stereo not given)		inactive		inactive		inactive	inactive	inactive		inactive					inactive	inactive			
CC(=O)OCCc1ccccc1		inactive	inactive		inactive	inactive	inactive	inactive		inactive					inactive	inactive	inactive		
CC=C(C)C(C)=O		inactive			inactive	inactive	inactive	inactive	inactive	inactive	inactive	inactive	inactive	inactive					44.7 µM (active)
CC1=CCC2CC1C2(C)C (stereo not given)		inactive		inactive		inactive	inactive	inactive	inactive	inactive						inactive	inactive		
CCCC=C(C=O)CC		inactive		inactive	inactive	inactive	inactive	inactive	inactive	inactive				inactive			inactive		
CC(C)CC(=O)OCc1ccccc1		inactive		inactive		inactive	inactive	inactive	inactive	inactive					inactive	inactive	inactive		
